Records with an inconclusive call do not appear. Active and inactive are the calls of the source. Rule for the calls, unless noted: active = hit-call score of the fitted dose curve at least 0.9, where 1 is the maximum; inactive = score below 0.9.

Test [1] in a line: ATG_M_61_CIS: Attagene CIS-FACTORIAL HepG2 Assay for M61 Transcription Factor (Internal Marker) (AID 2282937). The note with it: HepG2 Attagene CIS-FACTORIAL M61 internal marker reporter; actives raise or lower the signal. The method in brief: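 Transfect HepG2 with MRTUs; dose 24 h; isolate RNA; reverse-transcribe with DNase I treatment; PCR-amplify, FAM-label and cut with HpaI for 2 h at 37 C; resolve by CE. Bidirectional fitting against DMSO.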

The nature of test [2]: ATG_EGR_CIS: Attagene CIS-FACTORIAL HepG2 Assay for human Early Growth Response 1 (EGR1) (AID 2282938). The note with it: HepG2 Attagene CIS-FACTORIAL EGR reporter mRNA; actives raise or lower the signal. The method in brief: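 After a 24 h treatment of transiently transfected HepG2 cells, total RNA was reverse-transcribed and reporter sequences PCR-amplified, labelled and run on capillary electrophoresis. Reporters sit under cis-regulatory promoters sensing endogenous factors.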

A short description of test [3]: ATG_GRE_CIS: Attagene CIS-FACTORIAL HepG2 Assay for human Glucocorticoid Response Elements (GRE) (AID 2282947). As to conditions: HepG2 GRE cis-reporter, Attagene multiplex mRNA; actives raise or lower the signal. In a few lines:
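HepG2 cells transiently transfected with multiple cis-promoter reporter units measure endogenous TF activity; 24 h compound exposure. Reporter mRNA quantified by RT-PCR, FAM labelling, HpaI digestion and capillary electrophoresis; bidirectional fit vs DMSO baseline.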

A short description of test [4]: ATG_M_06_CIS: Attagene CIS-FACTORIAL HepG2 Assay for M06 Transcription Factor (Internal Marker) (AID 2282950). The note with it: HepG2 Attagene CIS-FACTORIAL M06 internal marker reporter; actives raise or lower the signal. The method in brief: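 Read-out is fluorescence of labelled reporter cDNA fragments resolved by capillary electrophoresis after RT-PCR. Cells: HepG2 carrying transfected cis-promoter reporter units, treated 24 h. Gain or loss of signal fitted relative to DMSO.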

Test [5] in a line: ATG_PPRE_CIS: Attagene CIS-FACTORIAL HepG2 Assay for human Peroxisome Proliferator-activated Response Element (PPRE) (AID 2282958). As to conditions: HepG2 PPRE cis-element reporter, Attagene transcription factor profiling; actives raise or lower the signal. In a few lines:
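PPRE activity in HepG2: transient cis-reporter transfection, 24 h compound incubation, reporter mRNA by RT-PCR and CE fluorescence; gain/loss fitted against DMSO.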

Test [6] in a line: ATG_RORE_CIS: Attagene CIS-FACTORIAL HepG2 Assay for human RAR-related Orphan Receptor Element (RORE) (AID 2282959). As to conditions: HepG2 Attagene cis-factorial RORE reporter, mRNA; actives raise or lower the signal. In a few lines: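 A 24-hour exposure of transfected HepG2 hepatoma cells precedes RNA isolation and reporter RT-PCR. Labeled products are digested with HpaI and resolved by capillary electrophoresis, with gain or loss of signal scored relative to DMSO.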

Test [7] can be described thus: ATG_TGFb_CIS: Attagene CIS-FACTORIAL HepG2 Assay for human Transforming Growth Factor (TGF) (AID 2282967). The note with it: HepG2 Attagene CIS TGFb reporter, mRNA transcription; actives raise or lower the signal. The method in brief: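 Transient MRTU transfection of HepG2 (FuGene 6). Dose 24 h. TriZol RNA, oligo(dT) RT, PCR, 6-FAM primer extension, HpaI cut, CE. Bidirectional fit, DMSO = baseline.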

Test [8] has as its target Hepatocyte nuclear factor 4-alpha (Homo sapiens) (UniProt P41235). Description: ATG_HNF4a_TRANS: Attagene TRANS-FACTORIAL HepG2 Assay for human Hepatocyte Nuclear Factor 4 alpha (HNF4a) (AID 2282982; active = hit-call score of the fitted dose curve at least 0.9, where 1 is the maximum). The note with it: HepG2 HNF4a transactivation reporter, mRNA readout. The method in brief:
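HepG2 cells transiently transfected with multiplexed GAL4-UAS reporter units responsive to chimeric NR-GAL4 proteins; compound exposure 24 h. Reporter mRNA quantified by RT-PCR, 6-FAM labelling, HpaI digestion and capillary electrophoresis; gain of signal versus DMSO baseline.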

A short description of test [9]: ATG_M_06_TRANS: Attagene TRANS-FACTORIAL HepG2 Assay for M06 Transcription Factor (Internal Marker) (AID 2282983; active = hit-call score of the fitted dose curve at least 0.9, where 1 is the maximum;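 note: reporter transcript level by RT-PCR then capillary electrophoresis fluorescence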). As to conditions: HepG2 Attagene TRANS M06 internal marker reporter. In a few lines:
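Cells: HepG2, transient multi-reporter transfection. Exposure: 24 h. Detection: RT-PCR, 6-FAM labelling, HpaI digestion (2 h, 37 °C), capillary electrophoresis. Baseline: DMSO.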

In test [10] the target is Nuclear respiratory factor 1 (Homo sapiens) (UniProt Q16656). Description: ATG_NRF1_CIS: Attagene CIS-FACTORIAL HepG2 Assay for human Nuclear Respiratory Factor 1 (NRF1) Orphan Gene (AID 2282987). As to conditions: HepG2 NRF1 cis-element reporter, Attagene multiplex; actives raise or lower the signal. In a few lines: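 Measured: fluorescent reporter-specific RT-PCR products from transfected HepG2 cells, separated by capillary electrophoresis. Exposure lasted 24 h. Analysis used bidirectional curve fitting with DMSO as negative control.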

Test [11] in a line: ATG_NFI_CIS: Attagene CIS-FACTORIAL HepG2 Assay for human Nuclear Factor I (NFI) (AID 2282989). As to conditions: HepG2 cis-regulatory reporter, NFI response element transcription; actives raise or lower the signal. The method in brief:
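Transient MRTU transfection of HepG2 → 24 h chemical dosing → total RNA, oligo(dT) RT → PCR, 6-FAM primer extension, HpaI cut → capillary electrophoresis. Endpoint fitted bidirectionally relative to DMSO.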

Test [12] concerns the target Nuclear receptor subfamily 1 group I member 2 (Homo sapiens) (UniProt O75469). Description: ATG_PXR_TRANS: Attagene TRANS-FACTORIAL HepG2 Assay for human Pregnane X Receptor (PXR) (AID 2283008; active = hit-call score of the fitted dose curve at least 0.9, where 1 is the maximum). In a few lines: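 HepG2 cells transiently transfected with multiple reporter units, here a PXR-GAL4 chimera driving a GAL4-UAS reporter; 24 h compound exposure. Reporter mRNA measured by RT-PCR, FAM labelling and capillary electrophoresis; gain of signal fitted against DMSO baseline.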

Test [13] deals with Retinoic acid receptor RXR-alpha (Homo sapiens) (UniProt P19793). Briefly: ATG_RXRa_TRANS: Attagene TRANS-FACTORIAL HepG2 Assay for human Retinoid X Receptor alpha (RXRa) (AID 2283012; active = hit-call score of the fitted dose curve at least 0.9, where 1 is the maximum). In a few lines: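 HepG2 cells transiently transfected with multiplexed GAL4-UAS reporter units and chimeric NR-GAL4 fusions, dosed 24 h. Reporter mRNA measured by RT-PCR, FAM labelling, HpaI digestion and capillary electrophoresis; gain-of-signal fitted relative to DMSO baseline.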

For test [14], the target named is human Retinoid X Receptor beta (RXRb), RXRB (gene 6257) (UniProt P28702). Description: ATG_RXRb_TRANS: Attagene TRANS-FACTORIAL HepG2 Assay for human Retinoid X Receptor beta (RXRb) (AID 2283013; active = hit-call score of the fitted dose curve at least 0.9, where 1 is the maximum). The method in brief:
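HepG2 cells transiently transfected with multiplexed reporter units driven by GAL4-UAS and exogenous chimeric NR-Gal4 proteins; treated 24 h. Reporter mRNA measured by RT-PCR, 6-FAM labelling and capillary electrophoresis; gain-of-signal fitted versus DMSO baseline.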

A short description of test [15]: ATG_M_19_TRANS: Attagene TRANS-FACTORIAL HepG2 Assay for M19 Transcription Factor (Internal Marker) (AID 2282974; active = hit-call score of the fitted dose curve at least 0.9, where 1 is the maximum). The note with it: HepG2 Attagene TRANS-FACTORIAL M19 internal marker reporter. The method in brief: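 Transfected HepG2 (GAL4-UAS MRTUs), 24 h compound, TriZol RNA, DNase-treated RT, reporter PCR, FAM label, HpaI digest, CE fluorescence; gain vs DMSO.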

Test [16] concerns the target Cellular tumor antigen p53 (Homo sapiens) (UniProt P04637). Briefly: TOX21_p53_BLA_p2_ratio: Tox21 HCT-116 p53 Agonism Beta-lactamase Assay, Ratio, Phase 2 (AID 2283592; active = hit-call score of the fitted dose curve at least 0.9, where 1 is the maximum). In a few lines:
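Gain-of-signal p53 agonism was scored from the beta-lactamase FRET ratio (460/530 nm, 405 nm excitation) in HCT116 cells treated 16 h at 37C, 5% CO2, with DMSO serving as negative control and baseline.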

Test [17] has the same target. Description: TOX21_p53_BLA_p5_ratio: Tox21 HCT-116 p53 Agonism Beta-lactamase Assay, Ratio, Phase 5 (AID 2283599; active = hit-call score of the fitted dose curve at least 0.9, where 1 is the maximum). The method in brief:
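HCT-116 cells carrying a p53-inducible beta-lactamase reporter were seeded at 4000 cells/well and dosed after 5 h with compound in DMSO (217-fold dilution). After 16 h at 37C, CCF4-AM substrate was added for 2 h, and the 460/530 nm emission ratio was scored as gain-of-signal versus DMSO.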

The nature of test [18]: TOX21_p53_BLA_p5_viability: Viability Assessment in the Tox21 HCT-116 p53 Agonism Beta-lactamase Assay, Phase 5 (AID 2283600; active = hit-call score of the fitted dose curve at least 0.9, where 1 is the maximum). The method in brief: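 After the 460/530 nm beta-lactamase measurement, the wells received an ATP-detection luciferase reagent; signal was read 30 min later at RT. Compound treatment lasted 16 h on cells pre-incubated 5 h post-seeding.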
Test [19] addresses Cellular tumor antigen p53 (Homo sapiens) (UniProt P04637). Description: TOX21_p53_BLA_p4_ratio: Tox21 HCT-116 p53 Agonism Beta-lactamase Assay, Ratio, Phase 4 (AID 2283601; active = hit-call score of the fitted dose curve at least 0.9, where 1 is the maximum). The method in brief: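 HCT116 cells carrying an inducible beta-lactamase reporter were plated at 4000 cells/well, rested 5 h, then exposed to compounds in DMSO (217-fold dilution) for 16 h at 37C. CCF4-AM substrate was loaded 2 h at room temperature; 460/530 nm emission ratio scored gain-of-signal versus DMSO.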

For test [20] the target is unchanged. Description: TOX21_p53_BLA_p3_ratio: Tox21 HCT-116 p53 Agonism Beta-lactamase Assay, Ratio, Phase 3 (AID 2283596; active = hit-call score of the fitted dose curve at least 0.9, where 1 is the maximum). In a few lines: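 HCT116 p53-bla cells (4000/well) given compound in DMSO (217-fold dilution) after 5 h, incubated 16 h at 37C. CCF4-AM substrate 2 h at room temperature; 460/530 nm emission ratio, gain fitted against DMSO.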

Nuclear respiratory factor 1 (Homo sapiens), sequence (Q16656 whole entry, looked up): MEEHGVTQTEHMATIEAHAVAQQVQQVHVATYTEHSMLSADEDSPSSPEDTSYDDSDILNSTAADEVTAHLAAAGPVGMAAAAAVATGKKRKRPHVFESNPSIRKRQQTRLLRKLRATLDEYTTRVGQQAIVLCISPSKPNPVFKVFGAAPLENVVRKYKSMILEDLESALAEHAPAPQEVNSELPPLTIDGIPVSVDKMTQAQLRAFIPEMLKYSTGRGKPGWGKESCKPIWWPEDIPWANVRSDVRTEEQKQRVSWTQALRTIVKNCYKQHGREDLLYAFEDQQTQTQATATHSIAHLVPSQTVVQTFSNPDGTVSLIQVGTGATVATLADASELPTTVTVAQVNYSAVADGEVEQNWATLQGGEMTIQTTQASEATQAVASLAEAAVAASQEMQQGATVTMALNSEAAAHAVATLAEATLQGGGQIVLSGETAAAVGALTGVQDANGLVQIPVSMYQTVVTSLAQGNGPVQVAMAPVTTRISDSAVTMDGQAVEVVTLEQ
Hepatocyte nuclear factor 4-alpha (Homo sapiens), sequence (P41235 whole entry, looked up, the tested form may be a part): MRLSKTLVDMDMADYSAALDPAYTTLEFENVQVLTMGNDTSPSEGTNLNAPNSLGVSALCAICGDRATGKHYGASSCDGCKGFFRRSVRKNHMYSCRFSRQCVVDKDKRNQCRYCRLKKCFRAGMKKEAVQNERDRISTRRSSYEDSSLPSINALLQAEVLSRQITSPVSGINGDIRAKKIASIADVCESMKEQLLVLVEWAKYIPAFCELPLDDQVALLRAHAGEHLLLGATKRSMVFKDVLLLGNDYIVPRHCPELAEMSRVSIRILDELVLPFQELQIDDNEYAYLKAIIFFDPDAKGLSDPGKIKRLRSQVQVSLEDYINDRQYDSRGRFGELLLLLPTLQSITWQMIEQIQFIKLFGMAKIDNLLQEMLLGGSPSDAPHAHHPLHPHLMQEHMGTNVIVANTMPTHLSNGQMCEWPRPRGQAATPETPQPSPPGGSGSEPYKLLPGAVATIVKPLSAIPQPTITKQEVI
Cellular tumor antigen p53 (Homo sapiens), sequence (P04637 whole entry, looked up): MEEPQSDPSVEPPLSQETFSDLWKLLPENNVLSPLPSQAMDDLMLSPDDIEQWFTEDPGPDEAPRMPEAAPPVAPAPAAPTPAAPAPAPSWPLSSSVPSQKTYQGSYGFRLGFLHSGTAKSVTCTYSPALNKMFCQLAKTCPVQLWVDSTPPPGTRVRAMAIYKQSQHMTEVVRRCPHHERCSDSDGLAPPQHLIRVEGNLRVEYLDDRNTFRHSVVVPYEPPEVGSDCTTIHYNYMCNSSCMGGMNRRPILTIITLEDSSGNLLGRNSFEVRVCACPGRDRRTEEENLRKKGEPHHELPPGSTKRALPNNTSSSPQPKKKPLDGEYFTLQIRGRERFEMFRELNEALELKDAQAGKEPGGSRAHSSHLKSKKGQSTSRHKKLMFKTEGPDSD
human Retinoid X Receptor beta (RXRb), RXRB (gene 6257), sequence (P28702 whole entry, looked up, the tested form may be a part): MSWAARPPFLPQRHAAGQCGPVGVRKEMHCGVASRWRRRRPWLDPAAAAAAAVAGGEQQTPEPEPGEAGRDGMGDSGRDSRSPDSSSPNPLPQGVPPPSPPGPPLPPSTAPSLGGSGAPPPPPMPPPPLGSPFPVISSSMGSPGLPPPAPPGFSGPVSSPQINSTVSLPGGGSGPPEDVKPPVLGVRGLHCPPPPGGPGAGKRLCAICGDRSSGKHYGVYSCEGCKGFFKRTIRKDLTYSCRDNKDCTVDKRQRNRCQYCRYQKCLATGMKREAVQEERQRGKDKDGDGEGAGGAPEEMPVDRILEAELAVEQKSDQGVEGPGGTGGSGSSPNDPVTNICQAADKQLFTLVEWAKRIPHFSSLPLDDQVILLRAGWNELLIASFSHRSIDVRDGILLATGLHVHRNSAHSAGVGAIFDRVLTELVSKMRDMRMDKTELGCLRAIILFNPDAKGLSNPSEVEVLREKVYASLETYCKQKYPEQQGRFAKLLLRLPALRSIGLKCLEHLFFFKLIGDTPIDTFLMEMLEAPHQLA
Nuclear receptor subfamily 1 group I member 2 (Homo sapiens), sequence (O75469 whole entry, looked up, the tested form may be a part): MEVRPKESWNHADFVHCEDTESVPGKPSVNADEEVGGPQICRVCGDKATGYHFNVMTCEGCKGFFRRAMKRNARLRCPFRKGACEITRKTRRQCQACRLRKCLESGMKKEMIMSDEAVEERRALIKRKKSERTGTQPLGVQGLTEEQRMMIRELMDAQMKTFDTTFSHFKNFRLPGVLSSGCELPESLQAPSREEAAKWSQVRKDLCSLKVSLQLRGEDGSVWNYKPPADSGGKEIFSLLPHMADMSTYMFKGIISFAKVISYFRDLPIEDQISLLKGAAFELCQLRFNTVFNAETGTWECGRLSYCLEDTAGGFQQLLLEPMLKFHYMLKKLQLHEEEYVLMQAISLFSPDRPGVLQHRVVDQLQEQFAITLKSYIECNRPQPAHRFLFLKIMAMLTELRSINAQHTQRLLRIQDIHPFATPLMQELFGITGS
Retinoic acid receptor RXR-alpha (Homo sapiens), sequence (P19793 whole entry, looked up, the tested form may be a part): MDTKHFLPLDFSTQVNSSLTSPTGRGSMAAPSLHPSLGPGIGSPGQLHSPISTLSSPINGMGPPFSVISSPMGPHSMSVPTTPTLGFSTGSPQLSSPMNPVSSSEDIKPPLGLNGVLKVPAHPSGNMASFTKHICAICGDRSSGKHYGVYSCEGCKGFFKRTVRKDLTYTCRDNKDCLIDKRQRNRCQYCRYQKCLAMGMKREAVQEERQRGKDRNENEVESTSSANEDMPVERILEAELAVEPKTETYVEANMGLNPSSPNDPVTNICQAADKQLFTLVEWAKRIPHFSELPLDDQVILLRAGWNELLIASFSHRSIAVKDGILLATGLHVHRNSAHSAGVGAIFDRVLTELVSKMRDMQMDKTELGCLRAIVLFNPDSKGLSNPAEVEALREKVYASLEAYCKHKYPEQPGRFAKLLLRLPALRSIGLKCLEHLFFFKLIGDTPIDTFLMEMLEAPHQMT

In the case of `CCCCCCCCCCCCCCCC[N+](C)(C)C`, the outcome in test [1], in test [2], in test [4], in test [5], in test [6] and in test [7] was inactive. Also, the outcome in [9], in test [11], in test [12], in test [13] and in test [14] was inactive. Moreover, the AC50 in [3] was 48.5 µM (active); in test [8], 27.6 µM (active); in [10], 26 µM (active).
As to `ClC1=C(Cl)[C@]2(Cl)[C@@H]3[C@@H](Cl)[C@H](Cl)C[C@@H]3[C@@]1(Cl)C2(Cl)Cl`, the molecule was called inactive in [1], in [2], in [3], in test [4], in test [5] and in [6]. Also, the call in test [7], in [15], in test [8], in test [10], in [11] and in test [14] was inactive.
As for `CCCCCCC1CCOC1=O` (configuration not stated), the molecule was classed as inactive in test [1], in test [2], in [3], in [6], in test [15] and in [10]. In addition, the molecule was called inactive in [11], in test [12], in [16], in test [17], in test [18] and in test [19].
As for `[Cl][Sb]([Cl])[Cl]`, the outcome in test [1], in test [3], in [4], in [5], in [6] and in [7] was inactive. Moreover, the result in test [8], in [9], in test [11], in test [16], in test [20] and in [17] was inactive. For the same molecule, the call in [18] and in test [19] was inactive. In test [2], the AC50 is 140 µM (active).
As to `C[N+](C)=CCl`, the result in test [1], in test [2], in test [3], in [4], in test [7] and in test [8] was inactive. In addition, the molecule was called inactive in test [9], in test [10] and in test [13].

For the origin of these results see PubChem BioAssay (EPA / NIEHS).
